We go through eleven compounds from PubChem BioAssay.

Sequence of Epidermal growth factor receptor (Homo sapiens) (P00533 whole entry, looked up): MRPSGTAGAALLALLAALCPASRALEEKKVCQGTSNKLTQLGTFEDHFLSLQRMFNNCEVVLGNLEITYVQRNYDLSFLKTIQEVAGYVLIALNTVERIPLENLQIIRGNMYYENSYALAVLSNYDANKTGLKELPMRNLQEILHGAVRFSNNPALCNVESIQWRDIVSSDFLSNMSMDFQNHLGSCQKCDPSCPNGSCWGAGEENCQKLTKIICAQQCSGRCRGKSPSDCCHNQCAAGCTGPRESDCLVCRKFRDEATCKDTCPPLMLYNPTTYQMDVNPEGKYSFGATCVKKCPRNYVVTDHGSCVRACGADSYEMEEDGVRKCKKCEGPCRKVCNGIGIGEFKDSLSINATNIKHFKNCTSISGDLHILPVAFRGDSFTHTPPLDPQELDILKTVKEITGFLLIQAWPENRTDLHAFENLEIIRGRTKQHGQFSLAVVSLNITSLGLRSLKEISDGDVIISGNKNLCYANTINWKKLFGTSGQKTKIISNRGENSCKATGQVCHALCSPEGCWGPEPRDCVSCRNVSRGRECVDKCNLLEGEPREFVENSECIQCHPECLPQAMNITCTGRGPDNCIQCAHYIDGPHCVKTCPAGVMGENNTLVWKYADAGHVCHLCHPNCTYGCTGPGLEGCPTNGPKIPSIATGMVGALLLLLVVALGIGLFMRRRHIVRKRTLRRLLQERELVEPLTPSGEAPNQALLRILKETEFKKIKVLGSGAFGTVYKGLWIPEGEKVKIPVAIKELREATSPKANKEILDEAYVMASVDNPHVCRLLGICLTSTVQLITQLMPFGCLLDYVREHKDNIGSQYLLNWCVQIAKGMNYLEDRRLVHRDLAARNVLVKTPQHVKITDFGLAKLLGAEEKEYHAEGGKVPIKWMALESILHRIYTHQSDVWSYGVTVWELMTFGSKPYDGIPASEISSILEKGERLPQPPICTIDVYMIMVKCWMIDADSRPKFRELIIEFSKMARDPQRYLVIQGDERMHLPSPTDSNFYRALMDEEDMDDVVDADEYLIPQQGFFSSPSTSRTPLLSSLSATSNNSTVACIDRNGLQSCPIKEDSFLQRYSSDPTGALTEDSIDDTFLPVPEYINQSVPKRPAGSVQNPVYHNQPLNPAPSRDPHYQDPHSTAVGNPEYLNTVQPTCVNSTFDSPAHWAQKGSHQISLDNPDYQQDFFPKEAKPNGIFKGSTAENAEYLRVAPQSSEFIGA

For one experiment, the system named is glycogen synthase kinase-3 (GSK3A per assay name; protocol says GSK3B). The experiment in a line: compounds binding glycogen synthase kinase-3 – biochemical, small-molecule microarray, 635 nm fluorescence, GSK3A, primary screen (AID 1103). Also: the record names both GSK3A and GSK3B. To be noted: fluorescence 635 nm, higher = more signal.
`COCCCNC(=O)[C@@]1(CCC(=O)OC(C)(C)C)N=C(c2ccc(OCCCO)cc2)O[C@H]1c1ccccc1N=[N+]=[N-]`: the composite z-score turned out to be 1.31.
On the same count and under the same terms, for `[N-]=[N+]=Nc1ccccc1C[C@]1(C(=O)NCC(O)CO)COC(c2ccc(OCCCO)cc2)=N1` (stereo partly specified) the value was -0.269.
Turning to `CCCC[C@@H](O)C1=C(COC)C[C@H]2C(=O)N(C)C(=O)[C@H]2[C@H]1CO`, the composite z-score was -0.0596.
The same measure, in the same setting: next, `CCCCCCc1nc(Cc2cc(OC)c(OC)c(OC)c2)cc2c1[Si](C(C)C)(C(C)C)OC2`: -0.195.

Another experiment has as its target Epidermal growth factor receptor (Homo sapiens) (UniProt P00533). The experiment can be described thus: compounds binding epidermal growth factor receptor – biochemical, small-molecule microarray, 635 nm fluorescence, primary screen (AID 1104).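 Also: score merges 667 nm emission intensity with spot signal to noise over triplicate slides.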 The conditions noted are these: EGFR binding, higher = more signal.
Compound `N#Cc1ccc(NN2C(C(O)c3ccc(Br)cc3)C=CC3C(=O)N(c4ccccc4)C(=O)C32)cc1` (stereo unspecified) returned a composite z-score of 0.297.
For `CC1CC/C=C\[C@H]2OC34C=CCN(c5ccc(Cl)cc5)C(=O)[C@H]3N(C(C)CO)C(=O)[C@]4(C)C2C(=O)O1` (stereo partly specified), the composite z-score was -0.955.
As for `CO[C@H]1O[C@H](CO)[C@@H](OC(=O)Nc2ccc(Br)cc2)[C@@H]2OC(=O)[C@@H](Cc3ccccc3)C/C=C/C[C@H](Cc3ccccc3)C(=O)O[C@@H]12`, the composite z-score is -0.265.
Same read-out and setting: for `CCOC(=O)C[C@H]1[C@H](OC(=O)c2cc3ccccc3oc2=O)[C@@H](NC(=O)c2ccccc2)c2cc(OCCCO)ccc2N1C(=O)c1ccccc1` the value was 0.417; for `O=C1OCCC=C[C@H]2OC34C=CCN(c5ccc6ccccc6c5)C(=O)[C@H]3N(CCCO)C(=O)[C@@H]4C12` (stereo partly specified), -1.93.
The same measure, in the same setting: for `O=C1C2C=CC(C(O)C3CC=CCC3)N(Nc3ccccc3)C2C(=O)N1c1ccccc1` (stereo unspecified) the value was 0.303; for `Cc1ccc(S[C@]2(C(=O)NC(C)C)CC(=O)N(Cc3cc(C(F)(F)F)cc(C(F)(F)F)c3)[C@@H]2c2ccc(CO)cc2)cc1`, -1.48.
